Mot1-301 SUMO: SUMOylation pathway inhibition by Mot1-301 growth rescue. growth rescue, % at 18.8 µM. S. cerevisiae Mot1-301 growth rescue, ATP luminescence, 38.5C; percent above DMSO median, 100 means doubled. AID 2716. 320,000 tested, 1% active;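 active = every valid replicate shows activation above 250% relative to neutral control wells; inactive = the rest, any valid replicate at or below 250%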
CASP6 VEID inh: caspase-6 (human) enzyme inhibition | AID 686996 | inhibition, % at 12.5 µM | 350,000 tested, 0.53% active | purified caspase-6, Z-VEID-R110 cleavage fluorescence;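 active = mean inhibition across replicates at least about 35%, with every replicate also reaching that limit, limit read from the data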
Target sequence (P55212 24-179 limits assumed): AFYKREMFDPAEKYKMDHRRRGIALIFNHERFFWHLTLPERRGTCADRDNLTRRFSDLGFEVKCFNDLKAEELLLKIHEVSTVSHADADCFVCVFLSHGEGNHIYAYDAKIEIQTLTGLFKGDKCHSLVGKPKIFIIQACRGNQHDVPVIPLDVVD
Target sequence (P55212 194-293 limits assumed): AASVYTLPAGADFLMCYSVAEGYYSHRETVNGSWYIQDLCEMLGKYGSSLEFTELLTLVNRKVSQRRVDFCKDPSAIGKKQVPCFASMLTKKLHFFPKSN
N-glyco inh: blocks N-linked glycosylation in D54 reporter cells; 360,000 tested, 0.23% active; reporter increase, % at 12.5 µM; AID 588692; D54 ERlucT glycosylation luciferase reporter, 24 h; percent of 100 nM tunicamycin response;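 active = mean luciferase reporter signal, scaled so untreated is 0 and the glycosylation-blocking control 100, at or above a set limit in every replicate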;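 also: luciferase carries N-glycosylation sites so blocking glycosylation raises the light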
ALR inh: inhibitors of human sulfhydryl oxidase ALR | 290,000 tested, 3.8% active | AID 485317 | inhibition, % (concentration not given with the values) | P55789 | purified ALR, DTT oxidation, H2O2 HRP-luminol luminescence;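 active = mean replicate inhibition above about 79%, with every replicate also reaching it, limit read from the data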
Target sequence (P55789 whole entry, looked up): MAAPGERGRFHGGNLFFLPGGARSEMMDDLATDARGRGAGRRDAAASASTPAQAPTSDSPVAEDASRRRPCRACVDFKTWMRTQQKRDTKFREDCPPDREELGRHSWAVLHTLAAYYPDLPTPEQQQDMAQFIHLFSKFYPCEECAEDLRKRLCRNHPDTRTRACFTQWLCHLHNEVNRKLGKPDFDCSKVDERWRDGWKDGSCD
NSD2 HMT inh: inhibitors of human histone methyltransferase NSD2. O96028. NSD2 peptide methylation, AlphaScreen, 120 min. inhibition, % at 12.5 µM. 310,000 tested, 0.54% active. AID 743445; in the data active = inhibition above about 50%
CDK5 p35 inh: CDK5/p35 (human) kinase inhibition; Q00535+Q15078; AID 488839; Recombinant CDK5/p35, ADP-Glo luminescence, 60 min; 330,000 tested, 0.01% active; inhibition, % at 10 µM;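 active = highest replicate inhibition of at least 50% and at least 75% of replicates reaching 50%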
A number is an active result; 0 = inactive; - = not tested or not shown; + = active, no number. A selection: hits, their analogues and other compounds. The true share with any hit is near 3.9%.

SMILES	Mot1-301 SUMO	CASP6 VEID inh	N-glyco inh	ALR inh	NSD2 HMT inh	CDK5 p35 inh
CC1=CC(=Nc2c(C)n(C)n(-c3ccccc3)c2=O)C=CC1=O	0	-	-	-	-	-
C[C@@H]1CN([C@H](C)CO)C(=O)c2cc(NS(C)(=O)=O)ccc2O[C@@H](C)CCCCO[C@H]1CN(C)S(=O)(=O)c1ccccc1	-	0	-	-	-	-
CCN(CC)c1ccc(C2CC(=O)Nc3cc(OC)c(OC)cc32)cc1 (configuration not stated)	0	-	0	98.4	0	0
COc1ccc(-c2ccc(SCC(=O)c3cccs3)nn2)cc1	0	0	0	0	0	0
Cc1cc(C)c(S(=O)(=O)Nc2cc(SCC(=O)O)c(O)c3ccccc23)cc1C	0	-	-	0	-	-
Clc1ccc(C2=Nn3c(nnc3-c3n[nH]c4c3CCC4)SC2)cc1	0	-	37.1	0	0	0
CCCN1[C@@H]2Cn3c(ccc(-c4ccccc4F)c3=O)[C@H]1[C@@H](C(=O)NCC)[C@@H]2CO	-	0	-	-	-	-
CCOC(=O)/C=C/C(=O)OCC(=O)Nc1cccc(Br)c1	0	0	0	91	-	0
COc1ccc(-c2nc(CS(=O)CC(=O)NCc3ccc(F)cc3)c(C)o2)cc1 (configuration not stated)	0	0	0	99	-	0
O=C(NNC(=S)Nc1ccccc1)c1cccs1	0	-	0	0	0	0
O=C(CCc1c[nH]c2ccccc12)N1CCN(c2ccc(F)cc2)CC1	0	0	0	0	0	0
CCN(CCCNS(=O)(=O)c1ccc2c(c1)oc(=O)n2C)c1cccc(C)c1	0	0	0	97.5	-	0
C[C@H]1CN([C@@H](C)CO)C(=O)Cc2cc(NC(=O)Cn3cnnn3)ccc2O[C@H]1CN(C)S(=O)(=O)c1ccc(F)cc1	-	0	-	-	-	-
CCN1/C(=C/c2cccc[n+]2C)Sc2ccc(OC)cc21	0	0	0	98	0	0
COc1ccc(/C=C/c2nc3ccccc3n2Cc2ccccc2OC)cc1	323.0	0	0	0	0	0
C[C@@H]1CCCCO[C@@H](CN(C)C(=O)NC2CCCCC2)[C@H](C)CN([C@@H](C)CO)C(=O)c2cc(NC(=O)CCCN(C)C)ccc2O1	-	0	-	-	-	-
O=[N+]([O-])c1ccc(O)c(NC(=S)Nc2ccccc2)c1	-	-	0	98.1	0	0
COCCCNC(=S)Nc1ccc(N2CCCCC2)cc1	0	0	0	98	0	0
COc1ccc(-c2c3c(=O)n(C)c(=O)n(C)c3cn2-c2ccccc2)cc1	0	-	0	0	0	0
Cc1ccc(S(=O)(=O)N/N=C/c2ccccc2O)cc1[N+](=O)[O-]	0	0	0	96	0	0
O=C(CNC(=S)NC(=O)c1ccc(F)cc1)c1ccccc1	0	0	0	0	0	0
COCCNC(=O)C[C@H]1C=C[C@H](NS(=O)(=O)c2ccc(C)cc2)[C@H](CO)O1	-	0	-	-	-	-
O=C(C[C@@H]1CC[C@@H]2[C@H](COC[C@H](O)CN2C(=O)Nc2ccc(F)cc2)O1)NC1Cc2ccccc2C1	-	0	-	-	-	-
O=C(CSc1nccc(=O)[nH]1)Nc1cccc(S(=O)(=O)N2CCOCC2)c1	0	0	0	0	0	0
O=C(O)c1cc(N/N=C/c2c(O)ccc3ccccc23)ccc1Cl	0	-	0	-	0	0
SMILES	Mot1-301 SUMO	CASP6 VEID inh	N-glyco inh	ALR inh	NSD2 HMT inh	CDK5 p35 inh
COc1ccc(NC(=O)N(C)C[C@@H]2Oc3ccc(NC(=O)Nc4ccc5c(c4)OCO5)cc3C(=O)N([C@@H](C)CO)C[C@H]2C)cc1	-	0	-	-	-	-
C[C@H](CO)N1C[C@H](C)[C@H](CN(C)C(=O)Nc2ccc3c(c2)OCO3)Oc2ccc(NC(=O)C3CC3)cc2CC1=O	-	0	-	-	-	-
Cc1cc(Nc2ccccc2)n(CCOC(=O)COc2ccccc2)n1	0	-	0	98	0	0
CCOc1ccc(-c2csc(NNC3=NCCCCC3)n2)cc1	0	0	0	98.9	0	0
Nc1cc([N+](=O)[O-])ccc1Nc1ccccc1	0	0	0	99.2	0	0
Cc1cc(Nc2ccccc2)nc2cc(O)ccc12	0	0	0	96	-	0
N#Cc1c(NC(=O)c2cccc(S(=O)(=O)Nc3ccc(C(=O)O)cc3)c2)sc2c1CCCC2	0	0	0	89.4	-	0
O=C(/C=C/c1ccccc1)N/C(=C/c1ccccc1)C(=O)Nc1ccc(C(=O)O)cc1	0	0	0	87	0	0
Cc1cccc(Oc2ccc(N)cc2)c1	0	-	0	98	0	0
Cc1cc(C)n(-c2ccc(C(=O)OC(C)C)cc2)n1	0	0	0	0	0	0
CC=Cc1ccc2n(c1=O)C[C@H]1[C@H](CO)[C@@H](C(=O)NCCCN3CCOCC3)N(C)[C@@H]21 (mixture of isomers)	-	0	-	-	-	-
O=S(=O)(c1cccc(-c2csc(-c3ccccc3)n2)c1)N1CCOCC1	0	-	0	98	0	0
CCCCCn1nnnc1-c1nc2cc(C)c(C)cc2[nH]c1=O	-	42	-	-	-	-
O=[N+]([O-])c1ccc(N2CCN(c3ccc([N+](=O)[O-])cc3CO)CC2)c(CO)c1	0	0	0	0	0	0
C[C@@H]1CN([C@@H](C)CO)C(=O)c2cccc(NC(=O)c3ccc(-c4nccs4)cc3)c2O[C@H]1CN(C)S(=O)(=O)c1ccccc1	-	0	-	-	-	-
O=C(Sc1ccc(Cl)cc1)c1ccccn1	0	0	0	98	0	0
Cc1ccc(C)c(NC(=S)Nc2ncccc2C)c1	0	0	0	79	-	0
NC(=O)c1c(NC(=O)c2ccncc2)sc2c1CCCC2	-	0	0	-	0	0
CCN(CC)S(=O)(=O)c1ccc(NC(=O)CSc2nc3nc(C)cc(C)c3c(=O)[nH]2)cc1	-	0	0	-	0	0
O=C(C[C@@H]1CC[C@H](NC(=O)CN2CCOCC2)[C@H](CO)O1)NCCc1ccccc1	-	0	-	-	-	-
N#Cc1ccc(Nc2ccccc2)c(N)c1	0	-	0	98.4	0	0
C=CCn1c(-c2ccc(Cl)cc2)c[nH]c1=S	0	-	0	97.1	0	0
O=C(Nc1ncccn1)c1cc([N+](=O)[O-])cc([N+](=O)[O-])c1	0	-	0	0	0	0
O=C(c1cccc(F)c1)N1CC2(C1)[C@@H](c1ccccc1)[C@@H](CO)N2C(=O)C1CCCC1	-	0	-	-	-	-
C[C@@H]1CN([C@@H](C)CO)C(=O)c2cc(NS(=O)(=O)c3cccs3)ccc2O[C@H]1CN(C)Cc1ccc(Oc2ccccc2)cc1	-	0	-	-	-	-
SMILES	Mot1-301 SUMO	CASP6 VEID inh	N-glyco inh	ALR inh	NSD2 HMT inh	CDK5 p35 inh
Cc1ccc([C@@H]2CC=C(C(=O)O)[C@H](c3ccc(Cl)cc3)N2S(=O)(=O)c2ccccc2C)cc1	255	0	0	-	-	0
CCCNC(=O)N1C[C@@H](O)COC[C@H]2O[C@H](CC(=O)NCc3ccncn3)CC[C@@H]21	-	0	-	-	-	-
CCOc1c(Cl)cc(/C=N/NC(N)=S)cc1OC	0	0	0	0	0	0
COc1ccc(NC2CCCN(C(=O)c3ccc(OC)o3)C2)cc1 (configuration not stated)	0	0	0	99	0	0
COCCNC(=O)C[C@H]1CC[C@@H]2[C@H](COC[C@@H](O)CN2S(=O)(=O)c2ccccc2C)O1	-	0	-	-	-	-
C=CCn1c(N)c(C(=O)NCc2cccnc2)sc1=S	0	-	0	98.5	0	0
O/N=C1/CCc2cccc3cccc1c23	0	-	0	0	0	0
O=C(CSc1ccc(-c2ccccc2)nn1)c1cccs1	0	0	0	91.9	0	0
Cc1ccc(-c2nc(CS(=O)CC(=O)NC3CCCC(C)C3C)c(C)o2)cc1 (configuration not stated)	0	0	0	99.1	0	0
CCOC(=O)c1nn(-c2ccc(C)c(C)c2)c(=O)c2c(N)scc12	0	-	0	-	0	0
